In PMC7862700, “An all-to-all approach to the identification of sequence-specific readers for epigenetic DNA modifications on cytosine”:

Tests used:
Test in all cases: DAPPL (digital affinity profiling via proximity ligation, sequencing); 10 mM Tris-HCl pH 7.5, 50 mM NaCl, 1 mM DTT, 4% glycerol, room temperature, 30 min; GST-TFs on glutathione beads, 16-mer random dsDNA library, 0.1% formaldehyde crosslink after washing; high values mean tight binding
Settings in all cases: protein: recombinant; tags: N-terminal GST; dsDNA, one strand shown
FLI1 = target: T1, FLI1 (Homo sapiens, UniProt Q01543 1-452)
T1 sequence: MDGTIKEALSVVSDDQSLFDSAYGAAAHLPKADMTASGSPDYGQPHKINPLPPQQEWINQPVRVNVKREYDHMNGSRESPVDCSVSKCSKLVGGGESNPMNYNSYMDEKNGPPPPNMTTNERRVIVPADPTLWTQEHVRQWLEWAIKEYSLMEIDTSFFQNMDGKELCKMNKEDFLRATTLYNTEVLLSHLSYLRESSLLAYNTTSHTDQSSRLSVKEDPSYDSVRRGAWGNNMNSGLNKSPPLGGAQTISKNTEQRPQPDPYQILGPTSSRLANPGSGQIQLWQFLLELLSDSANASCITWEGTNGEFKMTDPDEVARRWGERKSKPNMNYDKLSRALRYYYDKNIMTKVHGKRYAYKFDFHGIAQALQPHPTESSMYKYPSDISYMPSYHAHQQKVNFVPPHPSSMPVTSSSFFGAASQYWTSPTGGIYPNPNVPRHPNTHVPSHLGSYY
Procedure, shortened: (§1)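 Pools were built from human transcription factors expressed in yeast as GST fusions, captured on glutathione beads and DNA-barcoded, along with a tag-only sample. Incubation with 200 nmole of a 16-mer random double-stranded DNA library lasted 30 min at room temperature in Tris/NaCl/DTT/glycerol buffer, and was followed by washing, 0.1% formaldehyde crosslinking, proximity ligation, PCR amplification and Illumina NextSeq500 sequencing. Binding signal is the quotient of each hexamer's read frequency for a factor and its frequency for the tag-only sample.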

ELK1 = target: T2, ELK1 (Homo sapiens, UniProt P19419 1-428)
T2 sequence: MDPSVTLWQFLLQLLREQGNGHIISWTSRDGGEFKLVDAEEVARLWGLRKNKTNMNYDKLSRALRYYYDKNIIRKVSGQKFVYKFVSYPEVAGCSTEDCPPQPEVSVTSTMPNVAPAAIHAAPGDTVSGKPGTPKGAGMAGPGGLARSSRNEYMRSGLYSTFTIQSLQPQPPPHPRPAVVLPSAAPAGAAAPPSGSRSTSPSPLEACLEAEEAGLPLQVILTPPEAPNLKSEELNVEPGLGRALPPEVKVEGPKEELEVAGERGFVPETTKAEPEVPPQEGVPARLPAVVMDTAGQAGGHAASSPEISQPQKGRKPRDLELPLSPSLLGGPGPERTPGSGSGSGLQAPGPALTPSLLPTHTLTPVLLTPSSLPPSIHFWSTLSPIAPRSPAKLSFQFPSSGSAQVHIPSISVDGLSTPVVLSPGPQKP
Procedure, shortened: as §1

GABPA = target: T3, GABPA (Homo sapiens, UniProt Q06546 1-454)
T3 sequence: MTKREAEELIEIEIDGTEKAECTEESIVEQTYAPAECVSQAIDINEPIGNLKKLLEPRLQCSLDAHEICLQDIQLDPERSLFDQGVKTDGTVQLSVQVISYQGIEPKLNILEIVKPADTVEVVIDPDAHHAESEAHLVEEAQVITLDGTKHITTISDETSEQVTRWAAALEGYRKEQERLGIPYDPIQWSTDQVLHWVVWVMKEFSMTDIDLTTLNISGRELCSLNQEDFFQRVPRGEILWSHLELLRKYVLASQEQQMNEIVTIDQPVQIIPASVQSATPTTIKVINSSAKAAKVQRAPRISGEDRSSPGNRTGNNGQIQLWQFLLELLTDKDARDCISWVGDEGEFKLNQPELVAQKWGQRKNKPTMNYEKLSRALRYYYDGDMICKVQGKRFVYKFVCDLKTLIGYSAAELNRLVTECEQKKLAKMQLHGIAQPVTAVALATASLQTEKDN
Procedure, shortened: as §1

ERG = target: T4, ERG (Homo sapiens, UniProt P11308 1-479)
T4 sequence: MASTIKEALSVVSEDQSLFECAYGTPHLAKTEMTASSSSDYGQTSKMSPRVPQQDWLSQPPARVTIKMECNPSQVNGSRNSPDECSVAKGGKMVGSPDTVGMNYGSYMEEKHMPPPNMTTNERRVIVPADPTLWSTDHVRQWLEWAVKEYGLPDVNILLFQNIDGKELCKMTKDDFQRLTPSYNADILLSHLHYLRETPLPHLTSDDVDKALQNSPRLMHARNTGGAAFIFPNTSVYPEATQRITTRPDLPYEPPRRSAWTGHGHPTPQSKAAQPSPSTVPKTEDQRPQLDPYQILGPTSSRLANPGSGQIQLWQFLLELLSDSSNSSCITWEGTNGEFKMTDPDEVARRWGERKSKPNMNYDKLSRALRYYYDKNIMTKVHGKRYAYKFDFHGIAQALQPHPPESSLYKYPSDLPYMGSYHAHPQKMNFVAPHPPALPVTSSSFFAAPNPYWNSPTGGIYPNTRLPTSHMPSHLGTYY
Procedure, shortened: as §1

ELF1 = ELF1 (Homo sapiens, UniProt P32519 1-619)
Procedure, shortened: as §1

EHF = target: T5, EHF (Homo sapiens, UniProt Q9NZC4 1-300)
T5 sequence: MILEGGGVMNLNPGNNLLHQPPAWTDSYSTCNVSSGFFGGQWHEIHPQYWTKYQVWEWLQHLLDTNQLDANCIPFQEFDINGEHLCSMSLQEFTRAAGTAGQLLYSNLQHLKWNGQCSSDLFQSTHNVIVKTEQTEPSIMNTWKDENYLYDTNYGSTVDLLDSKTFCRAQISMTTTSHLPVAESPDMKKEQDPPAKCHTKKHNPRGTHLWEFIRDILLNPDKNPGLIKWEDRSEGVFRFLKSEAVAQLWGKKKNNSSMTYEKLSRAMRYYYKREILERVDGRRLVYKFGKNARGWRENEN
Procedure, shortened: as §1

SPI1 = SPI1 (Homo sapiens, UniProt P17947 1-270)
Procedure, shortened: as §1

SPIB = SPIB (Homo sapiens, UniProt Q01892 1-262)
Procedure, shortened: as §1

ELK3 = target: T6, ELK3 (Homo sapiens, UniProt P41970 1-407)
T6 sequence: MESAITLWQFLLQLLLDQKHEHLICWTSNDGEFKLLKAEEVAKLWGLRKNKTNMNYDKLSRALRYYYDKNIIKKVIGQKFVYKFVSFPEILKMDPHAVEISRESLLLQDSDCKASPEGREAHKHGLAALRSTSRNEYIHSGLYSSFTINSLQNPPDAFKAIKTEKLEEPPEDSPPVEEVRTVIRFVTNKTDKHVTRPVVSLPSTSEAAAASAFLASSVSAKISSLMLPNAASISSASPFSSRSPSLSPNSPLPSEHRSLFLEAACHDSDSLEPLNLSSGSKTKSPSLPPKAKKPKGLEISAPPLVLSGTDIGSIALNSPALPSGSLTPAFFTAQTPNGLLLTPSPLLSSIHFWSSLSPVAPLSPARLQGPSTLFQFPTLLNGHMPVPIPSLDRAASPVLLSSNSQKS
Procedure, shortened: as §1

ELF1, sequence (P32519 whole entry): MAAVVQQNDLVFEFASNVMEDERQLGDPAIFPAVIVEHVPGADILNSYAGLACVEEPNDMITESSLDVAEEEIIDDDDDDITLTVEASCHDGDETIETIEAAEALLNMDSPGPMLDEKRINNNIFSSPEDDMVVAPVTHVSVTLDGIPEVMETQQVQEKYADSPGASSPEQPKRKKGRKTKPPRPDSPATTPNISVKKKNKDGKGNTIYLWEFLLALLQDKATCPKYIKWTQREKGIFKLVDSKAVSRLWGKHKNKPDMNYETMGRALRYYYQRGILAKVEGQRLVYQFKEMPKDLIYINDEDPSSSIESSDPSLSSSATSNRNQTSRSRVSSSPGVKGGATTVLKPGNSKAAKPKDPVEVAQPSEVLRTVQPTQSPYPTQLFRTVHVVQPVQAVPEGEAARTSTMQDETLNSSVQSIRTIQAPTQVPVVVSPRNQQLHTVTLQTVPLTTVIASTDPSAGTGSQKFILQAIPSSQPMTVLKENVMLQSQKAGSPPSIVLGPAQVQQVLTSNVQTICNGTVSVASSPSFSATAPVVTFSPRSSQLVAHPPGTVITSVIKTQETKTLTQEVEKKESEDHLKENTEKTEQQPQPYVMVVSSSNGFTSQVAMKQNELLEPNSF
SPIB, sequence (Q01892 whole entry): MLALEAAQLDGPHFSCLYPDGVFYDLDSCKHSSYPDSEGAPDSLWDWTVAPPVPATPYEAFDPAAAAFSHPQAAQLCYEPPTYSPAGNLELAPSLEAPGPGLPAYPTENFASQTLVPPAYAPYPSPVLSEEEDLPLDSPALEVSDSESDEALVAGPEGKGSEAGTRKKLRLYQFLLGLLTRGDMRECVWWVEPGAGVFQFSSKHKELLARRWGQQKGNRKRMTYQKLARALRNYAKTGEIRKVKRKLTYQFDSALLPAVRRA

## CCCTTG
FLI1
  binding signal: 1.14 fold enrichment (6-mer frequency, TF over GST control)
ELK1
  binding signal: 1.21 fold enrichment (6-mer frequency, TF over GST control)
GABPA
  binding signal: 1.24 fold enrichment (6-mer frequency, TF over GST control)
ERG
  binding signal: 1.23 fold enrichment (6-mer frequency, TF over GST control)
ELF1
  binding signal: 1.3 fold enrichment (6-mer frequency, TF over GST control)
EHF
  binding signal: 1.22 fold enrichment (6-mer frequency, TF over GST control)
SPI1
  binding signal: 1.16 fold enrichment (6-mer frequency, TF over GST control)
SPIB
  binding signal: 1.19 fold enrichment (6-mer frequency, TF over GST control)
ELK3
  binding signal: 1.2 fold enrichment (6-mer frequency, TF over GST control)

## CAAATT
FLI1
  binding signal: 1.15 fold enrichment (6-mer frequency, TF over GST control)
ELK1
  binding signal: 1.12 fold enrichment (6-mer frequency, TF over GST control)
GABPA
  binding signal: 1.2 fold enrichment (6-mer frequency, TF over GST control)
ERG
  binding signal: 1.16 fold enrichment (6-mer frequency, TF over GST control)
ELF1
  binding signal: 1.14 fold enrichment (6-mer frequency, TF over GST control)
EHF
  binding signal: 1.11 fold enrichment (6-mer frequency, TF over GST control)
SPI1
  binding signal: 1.15 fold enrichment (6-mer frequency, TF over GST control)
SPIB
  binding signal: 1.08 fold enrichment (6-mer frequency, TF over GST control)
ELK3
  binding signal: 1.14 fold enrichment (6-mer frequency, TF over GST control)

## CAGGAA
FLI1
  binding signal: 1.63 fold enrichment (6-mer frequency, TF over GST control)
ELK1
  binding signal: 1.57 fold enrichment (6-mer frequency, TF over GST control)
GABPA
  binding signal: 1.5 fold enrichment (6-mer frequency, TF over GST control)
ERG
  binding signal: 1.83 fold enrichment (6-mer frequency, TF over GST control)
ELF1
  binding signal: 1.48 fold enrichment (6-mer frequency, TF over GST control)
EHF
  binding signal: 1.79 fold enrichment (6-mer frequency, TF over GST control)
SPI1
  binding signal: 1.96 fold enrichment (6-mer frequency, TF over GST control)
SPIB
  binding signal: 1.69 fold enrichment (6-mer frequency, TF over GST control)
ELK3
  binding signal: 1.57 fold enrichment (6-mer frequency, TF over GST control)

## CTCTCC
FLI1
  binding signal: 1.35 fold enrichment (6-mer frequency, TF over GST control)
ELK1
  binding signal: 1.33 fold enrichment (6-mer frequency, TF over GST control)
GABPA
  binding signal: 1.37 fold enrichment (6-mer frequency, TF over GST control)
ERG
  binding signal: 1.22 fold enrichment (6-mer frequency, TF over GST control)
ELF1
  binding signal: 1.4 fold enrichment (6-mer frequency, TF over GST control)
EHF
  binding signal: 1.34 fold enrichment (6-mer frequency, TF over GST control)
SPI1
  binding signal: 1.41 fold enrichment (6-mer frequency, TF over GST control)
SPIB
  binding signal: 1.35 fold enrichment (6-mer frequency, TF over GST control)
ELK3
  binding signal: 1.37 fold enrichment (6-mer frequency, TF over GST control)

## CTTGGC
FLI1
  binding signal: 1.19 fold enrichment (6-mer frequency, TF over GST control)
ELK1
  binding signal: 1.23 fold enrichment (6-mer frequency, TF over GST control)
GABPA
  binding signal: 1.25 fold enrichment (6-mer frequency, TF over GST control)
ERG
  binding signal: 1.12 fold enrichment (6-mer frequency, TF over GST control)
ELF1
  binding signal: 1.14 fold enrichment (6-mer frequency, TF over GST control)
EHF
  binding signal: 1.22 fold enrichment (6-mer frequency, TF over GST control)
SPI1
  binding signal: 1.18 fold enrichment (6-mer frequency, TF over GST control)
SPIB
  binding signal: 1.2 fold enrichment (6-mer frequency, TF over GST control)
ELK3
  binding signal: 1.18 fold enrichment (6-mer frequency, TF over GST control)

## CCTTCG
FLI1
  binding signal: 1.31 fold enrichment (6-mer frequency, TF over GST control)
ELK1
  binding signal: 1.33 fold enrichment (6-mer frequency, TF over GST control)
GABPA
  binding signal: 1.35 fold enrichment (6-mer frequency, TF over GST control)
ERG
  binding signal: 1.3 fold enrichment (6-mer frequency, TF over GST control)
ELF1
  binding signal: 1.33 fold enrichment (6-mer frequency, TF over GST control)
EHF
  binding signal: 1.19 fold enrichment (6-mer frequency, TF over GST control)
SPI1
  binding signal: 1.32 fold enrichment (6-mer frequency, TF over GST control)
SPIB
  binding signal: 1.41 fold enrichment (6-mer frequency, TF over GST control)
ELK3
  binding signal: 1.65 fold enrichment (6-mer frequency, TF over GST control)

## TATAGA
FLI1
  binding signal: 1.02 fold enrichment (6-mer frequency, TF over GST control)
ELK1
  binding signal: 1.07 fold enrichment (6-mer frequency, TF over GST control)
GABPA
  binding signal: 1.12 fold enrichment (6-mer frequency, TF over GST control)
ERG
  binding signal: 1 fold enrichment (6-mer frequency, TF over GST control)
ELF1
  binding signal: 1.13 fold enrichment (6-mer frequency, TF over GST control)
EHF
  binding signal: 1.07 fold enrichment (6-mer frequency, TF over GST control)
SPI1
  binding signal: 1.13 fold enrichment (6-mer frequency, TF over GST control)
SPIB
  binding signal: 1.07 fold enrichment (6-mer frequency, TF over GST control)
ELK3
  binding signal: 1.14 fold enrichment (6-mer frequency, TF over GST control)

## ACGCAC
FLI1
  binding signal: 1.06 fold enrichment (6-mer frequency, TF over GST control)
ELK1
  binding signal: 1.09 fold enrichment (6-mer frequency, TF over GST control)
GABPA
  binding signal: 1.04 fold enrichment (6-mer frequency, TF over GST control)
ERG
  binding signal: 1.02 fold enrichment (6-mer frequency, TF over GST control)
ELF1
  binding signal: 1.06 fold enrichment (6-mer frequency, TF over GST control)
EHF
  binding signal: 1.03 fold enrichment (6-mer frequency, TF over GST control)
SPI1
  binding signal: 1.03 fold enrichment (6-mer frequency, TF over GST control)
SPIB
  binding signal: 1.07 fold enrichment (6-mer frequency, TF over GST control)
ELK3
  binding signal: 1.09 fold enrichment (6-mer frequency, TF over GST control)

## CGCCCC
FLI1
  binding signal: 1.12 fold enrichment (6-mer frequency, TF over GST control)
ELK1
  binding signal: 1.17 fold enrichment (6-mer frequency, TF over GST control)
GABPA
  binding signal: 1.11 fold enrichment (6-mer frequency, TF over GST control)
ERG
  binding signal: 1.14 fold enrichment (6-mer frequency, TF over GST control)
ELF1
  binding signal: 1.22 fold enrichment (6-mer frequency, TF over GST control)
EHF
  binding signal: 1.19 fold enrichment (6-mer frequency, TF over GST control)
SPI1
  binding signal: 1.18 fold enrichment (6-mer frequency, TF over GST control)
SPIB
  binding signal: 1.1 fold enrichment (6-mer frequency, TF over GST control)
ELK3
  binding signal: 1.18 fold enrichment (6-mer frequency, TF over GST control)
